“And” between values parts separate entries of the source, which are not always exact repeats. Identical values can stand only once. Among all 5,500 compounds or so, about 2,000 (36%) were called active. About 18% were inconclusive and are not listed. Rule as the data show it: active = normalized growth mostly below about 0.91 (no sharp cut-off); inconclusive = no clear call, values can overlap the other calls; inactive = mostly above about 0.92. This is one part of the list.
Test: chemical genetic growth profiling, strain panel (AID 1159580);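 also: tested at 20 µM; growth read once vehicle control cultures reached saturation at 30 °C; 1 = growth at the plate median or of vehicle wells; lower values mean less growth of the strain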
Details: S. cerevisiae deletion strains, growth OD

Measured: normalized growth

O=C(O)C(O)C(O)C(=O)O (configuration not stated)
inactive: locus YAL013W, strain DEP1, hits give low values 0.974 | locus YAL021C, strain ccr4, hits give low values 1 | locus YAL026C, strain drs2, hits give low values 0.999 | locus YAL030W, strain snc1, hits give low values 1 | locus YBL061C, strain skt5, hits give low values 0.989 | locus YBR009C, strain hhf1, hits give low values 0.99 | locus YBR021W, strain FUR4, hits give low values 1.02 | locus YBR023C, strain chs3, hits give low values 0.989 | locus YBR171W, strain sec66, hits give low values 0.986 | locus YBR229C, strain ROT2, hits give low values 0.952 | locus YBR231C, strain swc5, hits give low values 0.996 | locus YBR279W, strain paf1, hits give low values 0.985 | locus YCL011C, strain gbp2, hits give low values 0.988 | locus YCL016C, strain dcc1, hits give low values 0.994 | locus YCL029C, strain bik1, hits give low values 0.985 | locus YCL061C, strain MRC1, hits give low values 0.997 | locus YCL069W, strain vba3, hits give low values 0.982 | locus YCR088W, strain abp1, hits give low values 0.992 | locus YDL005C, strain med2, hits give low values 0.984 | locus YDL035C, strain GPR1, hits give low values 0.996 | locus YDL040C, strain nat1, hits give low values 1.01 | locus YDL074C, strain BRE1, hits give low values 0.976 | locus YDL101C, strain DUN1, hits give low values 0.958 | locus YDL134C, strain PPH21, hits give low values 0.986 | locus YDL185W, strain tfp1, hits give low values 0.966 | locus YDL192W, strain arf1, hits give low values 0.985 | locus YDR001C, strain nth1, hits give low values 0.996 | locus YDR069C, strain doa4, hits give low values 0.99 | locus YDR101C, strain arx1, hits give low values 0.994 | locus YDR137W, strain rgp1, hits give low values 0.984 | locus YDR150W, strain NUM1, hits give low values 0.979 | locus YDR159W, strain sac3, hits give low values 0.975 | locus YDR162C, strain NBP2, hits give low values 0.95 | locus YDR195W, strain ref2 0.978 | locus YDR297W, strain sur2, hits give low values 0.99 | locus YDR318W, strain mcm21, hits give low values 0.999 | locus YDR334W, strain swr1, hits give low values 0.992 | locus YDR335W, strain msn5, hits give low values 0.992 | locus YDR388W, hits give low values 0.99 | locus YDR392W, strain spt3, hits give low values 1 | locus YDR502C, strain sam2, hits give low values 0.991 | locus YEL003W, strain gim4, hits give low values 0.998 | locus YEL037C, strain rad23, hits give low values 1 | locus YEL061C, strain CIN8 (second series), hits give low values 1 | locus YEL061C, strain CIN8, hits give low values 0.984 | locus YER015W, strain faa2, hits give low values 0.992 | locus YER016W, strain bim1, hits give low values 1 | locus YER110C, hits give low values 0.982 | locus YER111C, strain swi4, hits give low values 0.988 | locus YER155C, strain BEM2 (second series), hits give low values 0.991 | locus YER155C, strain BEM2, hits give low values 0.992 | locus YER167W, strain BCK2, hits give low values 0.989 | locus YFR010W, strain ubp6, hits give low values 1 | locus YGL078C, strain dbp3, hits give low values 0.99 | locus YGL086W, strain mad1, hits give low values 1 | locus YGL167C, strain pmr1, hits give low values 1.02 | locus YGL173C, strain kem1, hits give low values 0.974 | locus YGL227W, strain vid30, hits give low values 0.997 | locus YGL240W, strain doc1, hits give low values 0.991 | locus YGL248W, strain PDE1, hits give low values 0.98 | locus YGL253W, strain hxk2, hits give low values 0.994 | locus YGR078C, strain PAC10, hits give low values 0.99 | locus YGR135W, strain pre9, hits give low values 0.978 | locus YGR229C, strain SMI1, hits give low values 0.995 | locus YGR252W, strain gcn5, hits give low values 1.03 | locus YHR013C, strain ard1, hits give low values 0.987 | locus YHR027C, strain rpn1, hits give low values 0.987 | locus YHR030C, strain SLT2, hits give low values 0.997 and 0.963 | locus YHR079C, strain IRE1 (second series), hits give low values 0.996 | locus YHR079C, strain IRE1, hits give low values 0.976 | locus YHR094C, strain hxt1, hits give low values 0.987 | locus YHR129C, strain ARP1, hits give low values 0.993 | locus YHR142W, strain chs7, hits give low values 0.983 | locus YHR200W, strain rpn10, hits give low values 0.99 | locus YIL066C, strain RNR3, hits give low values 0.996 | locus YIL073C, strain SPO22, hits give low values 1.01 | locus YIL125W, strain kgd1, hits give low values 0.995 | locus YIR030C, strain dcg1, hits give low values 0.989 | locus YJL092W, strain hpr5, hits give low values 1 | locus YJL095W, strain BCK1 (second series), hits give low values 1 | locus YJL095W, strain BCK1, hits give low values 1 and 0.963 | locus YJL115W, strain asf1, hits give low values 0.997 | locus YJL129C, strain trk1, hits give low values 0.98 | locus YJL134W, strain LCB3, hits give low values 0.982 | locus YJL154C, strain vps35, hits give low values 0.988 | locus YJL164C, strain tpk1, hits give low values 1.01 | locus YJL166W, strain qcr8, hits give low values 0.989 | locus YJL168C, strain set2, hits give low values 0.996 | locus YJL187C, strain SWE1 (second series), hits give low values 0.98 | locus YJL187C, strain SWE1, hits give low values 1 | locus YJR043C, strain POL32, hits give low values 1.03 | locus YJR066W, strain TOR1, hits give low values 0.943

Reference: PubChem BioAssay AID1159580 (chemical genetic matrix, 2015)
